Inconclusive results are not listed. A number with no mark means an inactive call. Activity calls are given as the source filed them. The call rests on the fitted dose curve; in most records, active means well fitted inhibition curve with a large enough effect; inconclusive means small, poorly fitted or top-dose-only effect; inactive means flat fitted curve, though single readings scatter.
test system: HEK293; test: Cytotoxic Profiling of Annotated Libraries Using Quantitative High-Throughput Screening (AID 1296008); settings: Five cell lines viability, CellTiter-Glo ATP luminescence, 48-72 h; max response: hits give low values; further: nearly all actives have a fitted effect of over 60% in size
Procedure, shortened: (§1)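 Cytotoxicity was measured as CellTiter-Glo ATP luminescence, read after 10 min at room temperature. Compound treatment of the cells lasted 48 or 72 hr at 37 degrees Celsius in a qHTS format.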
On the % scale 0 is the no-effect control and ±100 the full control effect; potency means the concentration at half of the fitted maximal effect.

| SMILES | Potency | max response |
| --- | --- | --- |
| CN(CCc1ccc(Nc2ncc(-c3cccnc3)s2)cc1)Cc1ccccc1 | 7.31 µM (active) | – |
| COc1ccc2[nH]c3c(-c4cccc5ccccc45)nccc3c2c1 | 1.3 µM (active) | – |
| C[C@@H]1CCC2C(C)(C)[C@H](O)CC[C@]2(C)[C@@]12Cc1c(O)cc3c(c1O2)CNC3=O (stereo partly drawn) | – | -94.6% |
| CC(O)CO[C@@H]1O[C@H](CO)[C@@H](O)[C@H](O)[C@H]1O (stereo partly drawn) | – | -61.7% |
| OC[C@H]1O[C@@H](OC[C@H]2O[C@@H](OC/C=C/c3ccccc3)[C@H](O)[C@@H](O)[C@@H]2O)[C@@H](O)[C@@H]1O | – | 4.4% |
| CC1COC(Nc2ccc3ncnc(Nc4ccc(OCc5nccs5)c(Cl)c4)c3c2)=N1 (stereo not drawn) | 11.6 µM (active) | – |
| C[C@H](O)[C@H](O)/C=C/c1cccc(O)c1CO | – | -4.7% |
| COc1cc(C)c(C(=O)O[C@H]2[C@@H](OC(C)=O)[C@H](n3ccc(=O)[nH]c3=O)O[C@@H]2CO)c(OC)c1 | – | -0.552% |
| CN[C@H](CC(C)C)C(=O)N[C@H]1C(=O)N[C@@H](CC(N)=O)C(=O)N[C@H]2C(=O)N[C@H]3C(=O)N[C@H](C(=O)N[C@H](C(=O)O)c4cc(O)cc(O)c4-c4cc3ccc4O)[C@H](O[C@H]3C[C@](C)(N)[C@@H](O)[C@H](C)O3)c3ccc(c(Cl)c3)Oc3cc2cc(c3O[C@@H]2O[C@H](CO)[C@@H](O)[C@H](O)[C@H]2O[C@H]2C[C@](C)(NCc3ccc(-c4ccc(Cl)cc4)cc3)[C@@H](O)[C@H](C)O2)Oc2ccc(cc2Cl)[C@H]1O | – | -5.83% |

test system: HaCat; test: as above; settings: Five cell lines viability, CellTiter-Glo ATP luminescence, 48-72 h; max response: hits give low values
Procedure, shortened: as §1

| SMILES | max response | outcome | Potency |
| --- | --- | --- | --- |
| CC1(C)CC[C@]2(C(=O)O)[C@H](O)C[C@]3(C)C(=CCC4[C@@]5(C)CC[C@H](O[C@@H]6O[C@H](CO[C@@H]7OC[C@H](O)[C@H](O)[C@H]7O[C@@H]7OC[C@@H](O)[C@H](O)[C@H]7O)[C@@H](O)[C@H](O)[C@H]6O[C@@H]6O[C@H](CO)[C@@H](O)[C@H](O)[C@H]6O)C(C)(C)C5CC[C@]43C)[C@@H]2C1 (stereo partly drawn) | -11.7% | – | – |
| O=C1C=CC2OC(c3ccccc3)C(O)C2O1 (stereo not drawn) | – | inactive | – |
| CC1=C(COC2OC(CO)C(O)C(O)C2O)C(C(CO)C(=O)O)CC1 (stereo not drawn) | -4.43% | – | – |
| CC(C(O)/C=C/C(C)(C)O)C1CCC2(C)C3C(=O)C=C4C(CCC(O)C4(C)C)C3(C)CCC12C (stereo not drawn) | -4.33% | – | – |
| C=C(CO)C12OC1C1(C)C(=CC2=O)C(O)C(O)CC1C (stereo not drawn) | -9.32% | – | – |
| O=S(=O)(c1ccc(S(=O)(=O)n2cnc3ccccc32)cc1)N1CCCCCC1 | -9.6% | – | – |
| C[C@H]1CC[C@@]2(OC1)O[C@H]1CC3C4CC[C@H]5C[C@@H](O)[C@H](O)C[C@]5(C)C4=CC(=O)[C@]3(C)[C@H]1[C@@H]2C (stereo partly drawn) | -0.134% | – | – |
| C/C1=C\C[C@]2(C)C(=O)C(O)=C([C@H](C)CO)[C@H]2C/C=C(\C)[C@@H](O)CC/C(C)=C/CC1 | 0.087% | – | – |
| COc1c(C)c(OCC(O)C(C)(C)O)cc2c1COC2=O (stereo not drawn) | -8.24% | – | – |
| C1CCC[C@H]2CCCN3CC[C@@H](CCCCCC[C@@H]4CCCN5CC[C@@H](CC1)O[C@@H]45)O[C@@H]23 | -0.73% | – | – |
| Cc1cc(NC(=O)Nc2ccc(F)c(F)c2)n(-c2ccccc2)n1 | – | inactive | – |
| C[C@@H]1CC[C@]2(C(=O)OC3OC(CO)C(O)C(O)C3O)CC[C@]3(C)C(=CCC4[C@@]5(C)CC[C@H](O)[C@](C)(C(=O)O)C5CC[C@]43C)C2[C@]1(C)O (stereo partly drawn) | -8.63% | – | – |
| O=C(NCC(O)CO)c1ccncc1Nc1ccc(I)cc1F (stereo not drawn) | – | – | 18.4 µM (active) |
| CC(O)CCC1C(CO[C@@H]2O[C@H](CO)[C@@H](O)[C@H](O)[C@H]2O)CC(O)CC1(C)C (stereo partly drawn) | -5.9% | – | – |
| N#Cc1ccc(C(=O)N2CCC3(CC2)N=C(N)c2c(F)ccc(F)c2N3)cn1 | 2.01% | – | – |
| COc1cc([C@H]2c3cc(O)c(OC)cc3C[C@@H](CO[C@@H]3O[C@H](CO)[C@@H](O)[C@H](O)[C@H]3O)[C@@H]2CO)ccc1O | -4.19% | – | – |
| CC(=O)NC1C(OC(C)(C)C2CCC3(C)C=C(C4CCC5C4(C)CC(O)C4OC(C(C)(C)O)CCC45C)CCC3O2)OC(CO)C(O)C1O (stereo not drawn) | 3.68% | – | – |
| COC(=O)C1=CO[C@@H](O)C2C(CO)=CCC12 (stereo partly drawn) | -12% | – | – |
| Nc1ncnc2c1ncn2CCNCCCCCO | -23.1% | – | – |

— PubChem BioAssay (NCATS)
